Measurements published in PubChem BioAssay AID1508600 (Functional Genomics Laboratory (NCATS/FGL), 2020).
Among all 53,000 sequences or so, about 3,700 (7%) were called active.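 How the source made its calls: active means gene knockdowns whose robust z-score for IL-1 alpha signal is at least 2 or at most -2, so actives lie on both sides; inactive means the rest.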 The full list was thinned out, with actives kept by preference.

Assay: Components of the Cytosolic LPS Sensing Pathway: Gene Identification via Genome-wide siRNA Screen;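 further: robust z of the log signal after scaling to non-targeting control siRNA wells of the plate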
Conditions: RAW264.7 macrophages, IL-1a HTRF, actives lie on both sides, screened at 100 nM (by protocol), cells primed 5 h with Pam3CSK4 first
Summary of the method: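 RAW264.7 mouse macrophages reverse-transfected with single siRNAs (100 nM final) for 48h, primed with Pam3CSK4 for 5 hours, then transfected with LipidA for 24 hour. Supernatant IL-1a read by HTRF; values normalized to negative-control median, log-transformed robust z-scores.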
In the case of GGGAAUAGUUUAUAUGGACTT against Ccl20, the z-score is reported as 0.315 (inactive).
With GGGUGUCAACCCUUUAGAUTT against C130026I21Rik the z-score was 0.685 (inactive).
For GGGACAAGGCCUCGAUAUUTT against Ggps1, the z-score was 0.958 (inactive).
In the case of GGACUUCAAGGACUUCUACTT against Crtap, the z-score is reported as 0.112 (inactive).
For CGGGAAGUAGUGCAACACCTT against Taldo1, the z-score was -0.902 (inactive).
For CCUUAAAAACUCGAGUAAATT against Gla, the z-score was 0.384 (inactive).
With CCUAAGGCAAUCCCUAUUGTT against Gprasp1 the z-score was -0.424 (inactive).
In the case of GGGACUGGCAGAUCUUAUCTT against Gtpbp3, the z-score is reported as 0.817 (inactive).
With CCAAUCUUCUCCUCAAGACTT against Olfr101 the z-score was -0.0712 (inactive).
With GGACAAUUGGAAGAUUUGGTT against Ccdc88a the z-score was -1.23 (inactive).
In the case of GGACAUCGAGCUUCAGAUCTT against Dnm1l, the z-score is reported as 2.68 (active).
With GGAAUAUCCGUAAUAACUATT against Grin2b the z-score was 2.82 (active).
In the case of CCUUCAUGCAACAGCUACUTT against Nckap5l, the z-score is reported as -2.57 (active).
For GGCUGAUGCAGACAGUUUCTT against Brap, the z-score was -0.655 (inactive).
In the case of GCACUUACCGGAUCCAUUGTT against Clk4, the z-score is reported as -0.793 (inactive).
With GGCAGAAGCAGAUAUUAGATT against Rbmxl1 the z-score was 2.23 (active).
With GGCAAUGCUGUCCUACUAUTT against Map2k5 the z-score was -1.19 (inactive).
In the case of GGAGGAAAUGAAAACCUUUTT against Cep89, the z-score is reported as -0.823 (inactive).
In the case of GCGAUUCUGUAAAGAGCGCTT against Nme1, the z-score is reported as 1.9 (inactive).
In the case of GCAAUUUGAGCAGUAUGUATT against Cpsf7, the z-score is reported as -2.85 (active).
In the case of GGAUGUCAUCAAUGCUAUGTT against Olfr1022, the z-score is reported as -0.643 (inactive).
With GGCUGCUGUCAUUAUUUGUTT against Terf2 the z-score was -0.768 (inactive).
In the case of GGUAUUAUCUGCAUGGGCATT against Mkrn3, the z-score is reported as 0.273 (inactive).
In the case of GGUGACUAGGAAGAACACGTT against Tmem9b, the z-score is reported as 1.99 (inactive).
For GGGCGGAGCAUUUUUCUUGTT against Ube2d2b, the z-score was 0.483 (inactive).
With GGAGGAUUAUUACAGAAGGTT against Lhx9 the z-score was 1.57 (inactive).
In the case of CCAUGGGCCUACCAAACAGTT against Celf2, the z-score is reported as -1.86 (inactive).
For GGACCUUCGUGAGAAUUUCTT against Mst1, the z-score was 0.521 (inactive).
In the case of GGCUUUGUAGCGAUAACAATT against D930030D11Rik, the z-score is reported as -0.936 (inactive).
In the case of GGGCCUGAAAAGACCAUCATT against Olfr124, the z-score is reported as -0.424 (inactive).
In the case of CCAUAUGGUAACCAAACCGTT against Ldb1, the z-score is reported as -0.896 (inactive).
For CCAGUACAGAUGUGUUAAATT against N4bp2l2, the z-score was 1.68 (inactive).
In the case of GGUGCUAUUUACCAAACUCTT against Btg2, the z-score is reported as 1.82 (inactive).
For CCUCGUAUUAGAUGAUGCATT against Snrpe, the z-score was -2.79 (active).
In the case of GGUUCUUUCCAAACAAGAGTT against Evc, the z-score is reported as 1.1 (inactive).
In the case of GGCAUGAAUCAGUCUAUGGTT against Olfr1308, the z-score is reported as 0.656 (inactive).
For GGUGGCACAUAAGAAAUCCTT against Trim66, the z-score was -1.61 (inactive).
For GCCGUUCUGCUAUCACAACTT against Scrn2, the z-score was -0.531 (inactive).
In the case of GGUAGACCUUUUGUCACGGTT against Cers2, the z-score is reported as -0.0497 (inactive).
For CCAUUCUCAGGCAAAUACUTT against Pid1, the z-score was 2.11 (active).
For GGCUUCUGGACCUCAAACATT against Zfp92, the z-score was -2.14 (active).
In the case of GGUUUGGCUUAGCUCAUCATT against Mettl24, the z-score is reported as -2.72 (active).
With GCCAUGUUUAAGCAAUUGUTT against Vsx1 the z-score was -0.575 (inactive).
For GGACGCAGACAGGACAAAATT against Parp2, the z-score was 2.16 (active).
For CCCAUCUGUUUGAGUGUAUTT against Ms4a1, the z-score was -0.305 (inactive).
With GGACCAACGUGCAGAAAUGTT against Metrn the z-score was -0.702 (inactive).
With GCGGUCAACUGGAAACUAATT against Dnaja3 the z-score was 0.735 (inactive).
For GGGCAGUUUUACAAAUGUUTT against Fbxw8, the z-score was 0.985 (inactive).
For GGGACACUGUGUCCCUUCUTT against Tmem189, the z-score was -0.0937 (inactive).
For GGUGAUUUUCGAUAUACACTT against Dclre1b, the z-score was 0.257 (inactive).
With GGGAUGUCUUCCUAUACAGTT against Cope the z-score was -2.78 (active).
For GGCAAAAUAAAGCUUAAGGTT against Robo3, the z-score was -0.517 (inactive).
For GGUAAAAAAUGCUUUCAACTT against Olfr1008, the z-score was 0.696 (inactive).
For GCUUUAAAUAGAGACUAUCTT against Sox30, the z-score was 1.15 (inactive).
With CCACACCUUCAAAGCGAGATT against L3mbtl4 the z-score was -0.104 (inactive).
In the case of GGUCUACGCGCUCUAUGAATT against Gpr150, the z-score is reported as -1.03 (inactive).
In the case of GGAUCUACGUAGCAUUUCATT against Mis12, the z-score is reported as 0.237 (inactive).
For GGAGCUGGAGACUAAAGCUTT against Slc29a2, the z-score was -0.478 (inactive).
In the case of CUUAAAGGAAUCCUGGUGGTT against Fam169b, the z-score is reported as 0.0229 (inactive).
For “GGUCCAUACUCCUAAAGAATT against Mpzl1”, the z-score was -0.727 (inactive).
In the case of CCAACAUCUCUGUAUACUGTT against Olfr8, the z-score is reported as 0.178 (inactive).
With GCGUGAGAUACCAUAUUAUTT against Bank1 the z-score was -1.47 (inactive).
For CCAAGAAAAGUCCAGAAGCTT against Rorb, the z-score was 0.379 (inactive).
With GGGUUUUUCAUAAACAAAGTT against Pdcd1lg2 the z-score was -1.46 (inactive).
In the case of GCCCUACCCUCAUCAUAAATT against Tmem94, the z-score is reported as -1.36 (inactive).
With GGUUGAAACGAGUUUUGAATT against Zbtb5 the z-score was 0.00556 (inactive).
For GCGAAGAGAUGCUAACUAUTT against Dhx8, the z-score was -2.86 (active).
For CCCUUUGUGUGGAUUAUAUTT against Sp9, the z-score was 2.91 (active).
With “GGAUGCAUUUCUGAGCCACTT against Tacc2” the z-score was -1.62 (inactive).
